Most compounds without a hit are left out; they make up all but 7.4% or so of the library.
SMN2 splice enh – SMN2 splice variant enhancement. 210,000 tested, 2.8% active. Potency, µM (top dose mostly 46.1 µM), inactives show at the top dose activity change, positive = activation, usual class: activators. HEK293 SMN2-luciferase splicing reporter, luminescence, 30-36 h; also: % of control where 0% means no effect; nearly all actives have a fitted effect of over 55% in size
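qHTS luciferase splicing reporter: luminescence rises when SMN2 exon 7 is included in transfected HEK293 cells. Compound exposure lasted 30-36 h at 37C, with 4.5 mM final sodium butyrate as control, followed by a ONE-Glo read.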
Rab9 prom act – Rab9 promoter activation; Huh7 Rab9 promoter-luciferase reporter, luminescence, 24 h; Potency, µM (doses to about 9.22 µM), inactives show top-dose activation, negative = inhibition, actives largely listed as activators; 320,000 tested, 2.8% active; also: % of control where 0% means no effect; nearly all actives have a fitted effect of over 60% in size
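Luminescence read-out: Huh7 cells stably expressing Rab9-luciferase, treated 24 h with compound at 37 °C, then lysed with luciferase reagent for 10 min at ambient before reading.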
NPC1 prom act – NPC1 promoter activation. Huh7 NPC1 promoter luciferase reporter, 24 h. Potency, µM (doses to about 9.22 µM), for the others: top-dose activation, most hits filed as activators. 320,000 tested, 2.4% active; also: % of control where 0% means no effect; nearly all actives have a fitted effect of over 60% in size
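Luminescence read-out of NPC1 promoter-driven luciferase in stably transfected Huh7 cells; compounds delivered in DMSO and left 24 h at 37C, 5% CO2, qHTS titration format.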
FLuc modulator – counter-screen for miR-21 project: firefly luciferase inhibitors or activators; purified FLuc, Km substrates, luminescence inhibition; Potency, µM (series often up to 57.5 µM), for inactives: at the highest dose activity change, negative = inhibition, hits mostly inhibitors; AID 588342; 360,000 tested, 6.9% active; P08659;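 also: plate controls were vehicle for no effect and reference inhibitor for full effect; nearly all actives have a fitted effect of over 55% in size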
Target sequence (P08659 whole entry, looked up): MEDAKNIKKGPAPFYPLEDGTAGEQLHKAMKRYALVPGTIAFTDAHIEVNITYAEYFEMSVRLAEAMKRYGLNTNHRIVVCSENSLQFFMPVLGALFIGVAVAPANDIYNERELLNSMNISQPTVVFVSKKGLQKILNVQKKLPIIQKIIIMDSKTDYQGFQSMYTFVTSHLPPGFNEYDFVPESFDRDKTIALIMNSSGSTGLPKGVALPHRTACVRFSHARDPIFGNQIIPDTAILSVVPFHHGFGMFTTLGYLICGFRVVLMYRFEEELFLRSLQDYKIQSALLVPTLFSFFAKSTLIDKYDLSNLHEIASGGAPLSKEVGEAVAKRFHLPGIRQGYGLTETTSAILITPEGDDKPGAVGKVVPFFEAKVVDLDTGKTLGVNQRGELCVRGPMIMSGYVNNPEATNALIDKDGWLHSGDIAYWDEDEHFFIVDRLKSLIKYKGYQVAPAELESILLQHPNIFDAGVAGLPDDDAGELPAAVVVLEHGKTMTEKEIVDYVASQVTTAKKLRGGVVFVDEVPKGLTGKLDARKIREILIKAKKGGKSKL
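Purified P. pyralis luciferase, 10 nM final, with Km-level 10 uM D-luciferin and 10 uM ATP in 50 mM Tris acetate pH 7.5, 10 mM Mg acetate, 0.01% Tween-20, 0.05% BSA; 6-point qHTS titration about 60 µM downward; luminescence read.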
ELG1 genotoxic – inducers of genotoxicity in HEK293T ELG1-luciferase cells. HEK293T ELG1-luciferase reporter, luminescence, 16 h. Potency, µM (highest dose often 46 µM), for inactives: at the top dose activity change, positive = activation, hits mostly activators. 330,000 tested, 1.3% active; also: % of control where 0% means no effect; nearly all actives have a fitted effect of over 60% in size
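HEK293T cells expressing luciferase-tagged ELG1 were treated with compound or DMSO for 16 hr at 37°C. Luciferase activity was then read after 30 min with ONE-Glo at room temperature; rising signal flags genetic stress.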
The depositor's hits bear a star; ? = inconclusive; . = no result given; [ ] = dose if it differs, or a comment. Calls follow the shape of the dose curve; as a rule, active = well fitted curve in the direction sought with a large enough effect; inconclusive = small, poorly fitted or top-dose-only effect, or another doubt; inactive = no such curve, though single readings can be large; an effect the other way counts as inactive or inconclusive. Potency is read from the fitted curve at half-maximal effect.

SMILES | SMN2 splice enh | Rab9 prom act | NPC1 prom act | FLuc modulator | ELG1 genotoxic
CC(C)(C)C(=O)Nc1ccc(-c2nc3ccccc3s2)cc1 | . | . | . | 0.015µM* | .
COC(=O)c1cccc(NC(=O)c2cnoc2C)c1 | 5% | ? | 18% | 24µM* | 9%
COc1ccc(NC(=O)c2cccc(F)c2)cc1Cl | ? | ? | 3.5µM* | 13µM* | 9.2µM*
Nc1nc(-c2ccccc2)cc(N2CCCCC2)n1 | 6% | -6% | -3% | 4% | 2%
O=C(NCc1cccnc1)C(C(=O)c1ccc(F)cc1)n1ccccc1=O (stereo not drawn) | 6% | 16% | 2% | -2% | 18µM*
Clc1ccc(-n2ncc3c(NCc4ccc5c(c4)OCO5)ncnc32)cc1 | -14% | 7% | 10% | ? | ?
Cc1ccc(C(C)C)c(OCC(=O)NCC2(N3CCOCC3)CCCCC2)c1 | . | . | . | -12% | .
Cc1cccc(NC(=O)C(=O)C2C(=O)Nc3ccccc32)c1 (stereo not drawn) | . | 18% | 21% | 15µM* | 4%
Cc1ccc(Nc2c(-c3ccc(C)cc3)nc3ccc(C)cn23)cc1 | 8% | . | . | -2% | .
Cc1ccc(-n2ncc(C(=O)NCc3ccco3)c2C2CCN(C(=O)OC(C)(C)C)CC2)cc1C | . | . | . | -9% | .
Nc1ccccc1-c1nc2ccccc2[nH]1 | ? | 6.3µM* | 4µM* | 12µM* | 10µM*
Cc1cc(C(=O)COC(=O)c2ccc(O)cc2)c(C)n1-c1ccccc1F | 21% | ? | ? | 2.4µM* | ?
O=C1c2ccccc2NC(c2ccc(-c3cccs3)o2)N1O (stereo not drawn) | . | 1% | 10% | 12µM* | ?
CN1/C(=C\C(=O)c2cccnc2)Sc2ccccc21 | 14µM* | 2.2µM* | 2.5µM* | 9.5µM* | ?
COc1ccc(-c2cc(C(=O)N3CCOCC3)c3cc(C)ccc3n2)cc1 | 1% | 0% | 5% | 17µM* | 2%
O=c1c2c3c(sc2nc2sc(CN4CCOCC4)cn12)CCCC3 | ? | ? | 4.5µM* | -5% | ?
CCCCNC(=O)C1CCCN(S(=O)(=O)CCC)C1 (stereo not drawn) | . | . | . | 3% | .
N#Cc1nc(-c2ccc(COc3ccc(Cl)cc3)o2)oc1N1CCC(C(N)=O)CC1 | . | . | . | -16% | .
N[C@H](Cc1cc(I)c(Oc2ccc(O)c(I)c2)c(I)c1)C(=O)O | 3%[20.6 µM] | . | . | . | .
O=C(/C=C/c1ccccc1)NC(=O)c1ccccc1O | . | ? | ? | 1.7µM* | ?
Cc1ccnc(N(C(=O)c2cccs2)C(=O)c2cccs2)c1 | 13µM* | 3.5µM* | 2.5µM* | 19µM* | 2.1µM*
CC(C)N(C(=O)CSc1nnc(NC(=O)c2ccco2)s1)C(C)C | -5% | -4% | -4% | -18% | 0%
Cc1ccc(CNC(=O)CCCOc2cc(=O)n(C)c3ccccc23)o1 | ? | 0% | -10% | -2% | ?
O=C(NCc1cccnc1)c1ccc(COc2ccc3c(c2)CCC3)o1 | -52% | -1% | 4% | ? | -8%
COC(=O)C(C(=O)OC)[C@@H]1c2ccccc2[C@H]2C(=C[C@@H](C)[C@H]3C(=O)N(c4ccccc4)C(=O)[C@H]32)N1C(=O)OC | -11%[9.22 µM] | . | . | . | .
SMILES | SMN2 splice enh | Rab9 prom act | NPC1 prom act | FLuc modulator | ELG1 genotoxic
CCc1c(-c2ccccc2)nc2ccccc2c1C(=O)NC(C)c1ccccc1 (stereo not drawn) | . | . | . | -3% | .
CC(=O)Nc1cccc(OCCCNC(=O)c2ccc(C(C)(C)C)cc2)c1 | . | 17% | 14% | 19µM* | 0%
CC(=O)c1ccc(NC(=O)CCc2c(C)nn(-c3ccc(N4CCOCC4)nn3)c2C)cc1 | . | ? | ? | 17µM* | 1%[9.26 µM]
O=C(Nc1ccc(N2CCOCC2)c(Cl)c1)C1CCCCC1 | -12% | 13% | 18% | ? | ?
Cc1ccc(CN2CCSc3ccc(C(=O)Nc4ccc(C)cc4)cc32)cc1 | ? | . | . | 21µM* | .
O=C(c1cc2c(=O)n3ccccc3nc2s1)N1CCOCC1 | 11µM* | 3.2µM* | 2.8µM* | 19µM* | 4.1µM*
CN(C)c1ccc(N=Cc2nc(-c3ccccc3)oc2OC(=O)c2cccc(Cl)c2)cc1 | 11µM* | 4.5µM* | ? | ? | ?
COc1ccc2c(c1)c(=O)c(C(=O)c1ccc(F)cc1)cn2CC(=O)Nc1ccc2c(c1)OCCO2 | 7% | . | . | 6% | .
COc1ccccc1-c1cc(C(=O)N/N=C/c2ccoc2)c2ccccc2n1 | . | 2% | -2% | ? | 2%
CCOc1ccc(Nc2oc(-c3ccc(Cl)cc3)nc2C#N)cc1 | ? | 2% | 25% | ? | ?
CCN(CC)C(=O)c1cc2sc3ccccc3c2s1 | 25% | 3.2µM* | 2.8µM* | 9.5µM* | ?
Cc1csc2c(N3CCN(C(=O)NC(C)(C)C)CC3)ncnc12 | . | -8% | -4% | -2% | -9%
COc1cccc2cc(C(=O)NCc3ccc(Cl)cc3)c(=N)oc12 | . | 0% | -8% | ? | -7%
CCn1cnc2cc(NCc3cccc(OC)c3O)ccc21 | 12% | -1% | 0% | 12µM* | 18µM*
COc1ccc(/C(N)=N/OC(=O)c2ccc([N+](=O)[O-])c(C)c2)cc1OC | -10% | -2% | -3% | ? | -4%
COc1cccc(CN(C(=O)c2ccc(C(C)(C)C)cc2)C2CCS(=O)(=O)C2)c1 (stereo not drawn) | -3% | . | . | -1% | .
Nc1nc2ccccc2n1/N=C/c1ccc(Br)cc1 | 35µM* | ? | ? | ? | 16µM*
CN1C2CCCC1CC(NC(=O)c1nn(C)c3ccccc13)C2 (stereo not drawn) | . | 4%[46.1 µM] | 4%[46.1 µM] | . | .
Cn1c(CNc2ccc(F)cc2)nc2ccccc21 | . | 2.2µM* | 2.2µM* | 9.5µM* | 16µM*
O=C(/C=C/c1ccc(O)c(O)c1)OCCc1ccccc1 | 16µM* | -25%[46.1 µM] | -8%[46.1 µM] | . | .
N#CNC(N)=Nc1ccc(Cl)cc1 | -14%[9.22 µM] | . | . | . | .
Cc1oc(C(C)(C)C)cc1C(=O)Nc1cccc(/C=C\C(=O)O)c1 | 8% | 2% | 2% | 8.5µM* | 9%
CCCOc1cccc(-c2cc(C(=O)NN)c3ccccc3n2)c1 | -83% | 2% | 1% | 21µM* | -2%
Cc1ccc(/C=N/Nc2nc(Cl)c(Cl)cc2Cl)s1 | ? | ? | ? | 6µM* | ?
C=CCn1c(-c2cc3cccc(OC)c3o2)n[nH]c1=S | -7% | 5% | -2% | ? | 0%
SMILES | SMN2 splice enh | Rab9 prom act | NPC1 prom act | FLuc modulator | ELG1 genotoxic
CC(C)(C)NC(=O)c1nc2ccccc2s1 | -12% | 4% | 17% | -26% | 5%
CC(=O)Nc1ccc(/C=N/NC(=O)c2cc(-c3ccco3)nc3ccccc23)cc1 | . | 3% | 3% | 2.1µM* | 3%
O=C1NC(=Nc2ccccc2Cl)S/C1=C\c1cc([N+](=O)[O-])ccc1O | . | 0% | 9% | ? | 0%
O=c1c(N2CCc3ccccc3C2)csc2ccc(F)cc12 | . | . | . | 6µM* | .
Cc1ccc2[nH]c(O)c(N=NC(N)=S)c2c1 | . | 1% | -4% | 2% | 5%
CCC(=O)Nc1cccc(-c2nnc(SCC(=O)c3ccccc3)n2C)c1 | 3% | 1.8µM* | ? | 6µM* | ?
O=C(Nc1nccs1)c1ccc(-c2ccc(Cl)cc2)o1 | 11µM* | 1µM* | 1.4µM* | 0.21µM* | ?
COc1cccc(C(=O)OCC(=O)N2CCc3ccccc32)c1OC | . | 27% | 20% | 11µM* | ?
